Measurements as given in PubChem BioAssay (Tox21).
Results filed as inconclusive are left out. The source made the active and inactive calls. Unless noted, the call rests on the fitted dose curve.

What was measured:
[1] = Nuclear factor erythroid 2-related factor 2/antioxidant responsive element (Nrf2/ARE) small molecule agonists: qHTS cell viability counter screen in human keratinocytes (AID 1919968; active means well fitted curve in the direction sought with a large enough effect in the repeat runs; an effect the other way counts as inactive or inconclusive; further: nearly all actives have a fitted effect of over 55% in size)
In short: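 KeratinoSens cells (HaCaT keratinocytes stably carrying an ARE-luciferase reporter) were seeded at 1,500 cells/well and rested 5 h at 37 C/5% CO2. They were then exposed to compounds in DMSO for 23 h. Viability was read by CellTiter-Fluor fluorescence after 1 h.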

[2] = Nuclear factor erythroid 2-related factor 2/antioxidant responsive element (Nrf2/ARE) small molecule agonists: luciferase reporter gene qHTS assay in human keratinocytes (AID 1919969); further: nearly all actives have a fitted effect of over 35% in size
[3] = target: Gonadotropin-releasing hormone receptor (Homo sapiens) (UniProt P30968); experiment: Human gonadotropin-releasing hormone receptor (GnRHR) small molecule agonists, calcium flux assay in GnRHR-HEK293 cells (AID 1920063); further: nearly all actives have a fitted effect of over 35% in size
Chain of Gonadotropin-releasing hormone receptor (Homo sapiens) (P30968 whole entry, looked up): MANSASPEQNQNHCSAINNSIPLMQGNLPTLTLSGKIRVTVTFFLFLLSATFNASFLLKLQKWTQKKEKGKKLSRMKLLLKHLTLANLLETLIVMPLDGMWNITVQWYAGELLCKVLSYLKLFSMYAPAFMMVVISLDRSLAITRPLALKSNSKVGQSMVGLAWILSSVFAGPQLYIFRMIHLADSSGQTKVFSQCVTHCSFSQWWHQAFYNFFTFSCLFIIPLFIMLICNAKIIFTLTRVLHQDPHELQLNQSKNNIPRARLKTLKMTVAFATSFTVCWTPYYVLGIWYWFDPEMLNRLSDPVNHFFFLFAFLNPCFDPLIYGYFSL
In short: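 HEK293 cells stably expressing human GnRHR were plated 18 h at 37 °C, loaded with calcium dye 1 h at 37 °C, then given compound in agonist mode; fluorescence (Ex/Em 480/540) read kinetically for 3 min at 1 s intervals.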

[4] = target: KiSS-1 receptor (Homo sapiens) (UniProt Q969F8); experiment: Human kisspeptin (KISS1R) small molecule agonists, calcium flux assay in KISS1R-HEK293 cells (AID 1920064; active means well fitted curve in the direction sought with a large enough effect in the repeat runs; an effect the other way counts as inactive or inconclusive)
Chain of KiSS-1 receptor (Homo sapiens) (Q969F8 whole entry, looked up): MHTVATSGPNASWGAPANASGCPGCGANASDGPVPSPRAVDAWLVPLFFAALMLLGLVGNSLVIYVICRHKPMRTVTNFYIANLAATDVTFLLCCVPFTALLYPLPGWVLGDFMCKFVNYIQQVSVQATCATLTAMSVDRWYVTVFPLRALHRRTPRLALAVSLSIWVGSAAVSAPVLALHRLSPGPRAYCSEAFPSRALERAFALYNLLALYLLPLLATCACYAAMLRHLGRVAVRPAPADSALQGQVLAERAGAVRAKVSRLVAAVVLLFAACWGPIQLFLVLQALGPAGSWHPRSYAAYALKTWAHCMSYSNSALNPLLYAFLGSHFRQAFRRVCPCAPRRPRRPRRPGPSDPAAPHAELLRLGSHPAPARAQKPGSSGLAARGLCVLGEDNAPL
In short: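 HEK293 cells stably expressing human KISS1R were plated 18 h at 37 °C, loaded with calcium dye for 1 h at 37 °C, then given compound by pin tool. Fluorescence (Ex/Em 480/540) was read kinetically for 3 min.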

[5] = G protein-coupled receptor (GPCR) small molecule agonists, calcium flux assay: HEK293 wild type cell line counter screen (AID 1920065)
In short: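 Cells were plated and cultured 18 h at 37 C/5% CO2, then loaded with calcium dye for 1 h at 37 C. Compounds in DMSO were pin-transferred in agonist mode, and fluorescence (Ex/Em 480/540) was read kinetically for 3 min at 1 s intervals.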

[6] = p53 small molecule agonists, cell-based qHTS assay with human liver microsomes (AID 1963577);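 further: p53 response element beta-lactamase reporter cells with liver microsomes plus NADPH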
In short: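 With metabolic activation: human liver microsomes (0.5 mg/mL final) plus NADPH (0.5 mg/mL final) added alongside compounds to p53RE-bla cells; 16 h 37 C exposure; beta-lactamase read by LiveBLAzer fluorescence.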

[7] = p53 small molecule agonists, cell-based qHTS assay with rat liver microsomes (AID 1963578)
In short: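 Metabolic activation by rat liver microsomes and NADPH, each 0.5 mg/mL final, added right after compounds to p53RE-bla reporter cells (4,000/well, plated 5 h earlier). 16 h at 37 C, then LiveBLAzer substrate for 2 h at room temperature in the dark; fluorescence read-out.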

[8] = p53 small molecule agonists, cell-based qHTS assay with human liver microsomes: qHTS cell viability counter screen (AID 1963579); further: nearly all actives have a fitted effect of over 45% in size
In short: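 Metabolic activation used human liver microsomes and NADPH, both 0.5 mg/mL final, over 16 hours at 37 C on p53RE-bla cells (4,000/well). Cytotoxicity measured by CellTiter-Glo luminescence, 30 min at room temperature.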

[9] = p53 small molecule agonists, cell-based qHTS assay with rat liver microsomes: qHTS cell viability counter screen (AID 1963580); further: nearly all actives have a fitted effect of over 45% in size
In short: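 HCT-116 p53RE-bla, 4,000 cells/well, 5 h pre-incubation; cpd + rat liver microsomes 0.5 mg/mL + NADPH 0.5 mg/mL (final); 16 h, 37 C; CellTiter-Glo, 30 min RT; luminescence.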

[10] = p53 small molecule agonists, cell-based qHTS assay: qHTS cell viability counter screen (AID 1963581); further: nearly all actives have a fitted effect of over 45% in size
In short: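 p53RE-bla HCT-116 cells were exposed to compounds for 16 h at 37 C; after the beta-lactamase FRET read in the same wells, CellTiter-Glo was added and luminescence (intracellular ATP) read after 30 min at room temperature.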

[11] = p53 small molecule agonists, cell-based qHTS assay (AID 1963582; active means well fitted activation curve with a large enough effect in the signal ratio in the repeat runs, not every such curve was filed as active; the % refers to the signal ratio)
In short: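 p53RE-bla beta-lactamase reporter cells rested 5 h at 37 C/5% CO2, then received compounds in DMSO by pin transfer and were incubated 16 h at 37 C. LiveBLAzer B/G FRET substrate was loaded for 2 h at room temperature before fluorescence reading.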

[12] = target: 5-hydroxytryptamine receptor 2A (Homo sapiens) (UniProt P28223); experiment: 5-hydroxytryptamine receptor 2A (HTR2A) small molecule agonists, cell-based qHTS assay (AID 1963587); further: nearly all actives have a fitted effect of over 30% in size
Chain of 5-hydroxytryptamine receptor 2A (Homo sapiens) (P28223 whole entry, looked up): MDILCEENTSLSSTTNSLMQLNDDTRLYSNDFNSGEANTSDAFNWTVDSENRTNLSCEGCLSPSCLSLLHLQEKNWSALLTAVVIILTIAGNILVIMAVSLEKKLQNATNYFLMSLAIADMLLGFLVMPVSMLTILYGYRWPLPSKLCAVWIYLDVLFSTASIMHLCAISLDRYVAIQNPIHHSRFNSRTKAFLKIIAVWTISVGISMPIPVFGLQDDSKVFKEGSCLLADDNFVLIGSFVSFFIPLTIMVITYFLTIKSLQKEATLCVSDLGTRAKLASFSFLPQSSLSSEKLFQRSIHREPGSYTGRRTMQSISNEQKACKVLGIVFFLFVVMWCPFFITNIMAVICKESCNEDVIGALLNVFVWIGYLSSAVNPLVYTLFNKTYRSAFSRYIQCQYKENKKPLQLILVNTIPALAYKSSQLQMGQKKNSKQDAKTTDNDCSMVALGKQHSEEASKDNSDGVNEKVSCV
In short: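 Kinetic calcium-flux fluorescence (2 min, 1 sec intervals) after compound addition in agonist mode. HTR2A-CHO cells were cultured 18 h, then dye-loaded 1 h at 37 C.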

[13] = target: Muscarinic acetylcholine receptor M1 (Homo sapiens) (UniProt P11229); experiment: Cholinergic receptor muscarinic 1 (CHRM1) small molecule antagonists, cell-based qHTS assay (AID 1963588); further: nearly all actives have a fitted effect of over 40% in size
Chain of Muscarinic acetylcholine receptor M1 (Homo sapiens) (P11229 whole entry, looked up): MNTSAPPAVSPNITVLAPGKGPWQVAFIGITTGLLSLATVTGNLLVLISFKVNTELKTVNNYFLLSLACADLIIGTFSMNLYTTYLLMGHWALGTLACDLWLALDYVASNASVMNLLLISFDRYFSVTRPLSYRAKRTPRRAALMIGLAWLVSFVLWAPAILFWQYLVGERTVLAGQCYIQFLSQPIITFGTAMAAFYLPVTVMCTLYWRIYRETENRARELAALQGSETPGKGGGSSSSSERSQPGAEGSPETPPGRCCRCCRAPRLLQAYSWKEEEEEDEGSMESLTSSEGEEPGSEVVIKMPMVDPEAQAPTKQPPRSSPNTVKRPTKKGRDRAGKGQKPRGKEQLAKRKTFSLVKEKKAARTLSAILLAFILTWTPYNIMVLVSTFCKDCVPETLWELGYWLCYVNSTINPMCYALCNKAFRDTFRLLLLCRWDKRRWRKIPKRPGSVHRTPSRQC
In short: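 CHRM1-CHO calcium-flux assay, antagonist mode. Cells were seeded 18 h, dye-loaded 1 h at 37 C and given compound for 5 min at RT, then acetylcholine was added at 50nM. FDSS fluorescence was read 3 min; 15 concentrations, three runs.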

[14] = target: Muscarinic acetylcholine receptor M1 (Homo sapiens) (UniProt P11229); experiment: Cholinergic receptor muscarinic 1 (CHRM1) small molecule agonists, cell-based qHTS assay (AID 1963589); further: nearly all actives have a fitted effect of over 35% in size
In short: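 CHO cells stably expressing human CHRM1, seeded 18 h at 37 C/5% CO2, dye-loaded 1 h at 37 C, then given compound in agonist mode; intracellular calcium fluorescence read kinetically at 1 s intervals. Fifteen concentrations, three independent runs.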

[15] = cAMP Responsive Elements (CRE) small molecule agonists, cell-based qHTS assay (AID 1963590)
In short: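 CRE-bla HEK 293T cells in DMEM with 10% dialyzed FBS, NEAA, pyruvate and 25 mM HEPES were plated 18 h at 37 C/5% CO2, then exposed to compounds in DMSO for 3 h before LiveBLAzer B/G FRET substrate addition.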

[16] = cAMP Responsive Elements (CRE) small molecule antagonists, cell-based qHTS assay (AID 1963591; active means well fitted inhibition curve with a large enough effect in the signal ratio in the repeat runs, not every such curve was filed as active; the % refers to the signal ratio)
In short: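 CRE-bla HEK293T cells were plated 18 h at 37 °C/5% CO2, pinned with compound in DMSO, then stimulated with NKH477 at 0.25 uM final for 3 h. LiveBLAzer B/G FRET substrate was added and plates incubated 2 h at room temperature.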

[17] = target: Beta-2 adrenergic receptor (Homo sapiens) (UniProt P07550); experiment: Adrenergic beta2 receptor (ADRB2) small molecule antagonists, cell-based qHTS assay (AID 1963592); further: series mostly up to about 92 µM; nearly all actives have a fitted effect of over 50% in size
Chain of Beta-2 adrenergic receptor (Homo sapiens) (P07550 whole entry, looked up): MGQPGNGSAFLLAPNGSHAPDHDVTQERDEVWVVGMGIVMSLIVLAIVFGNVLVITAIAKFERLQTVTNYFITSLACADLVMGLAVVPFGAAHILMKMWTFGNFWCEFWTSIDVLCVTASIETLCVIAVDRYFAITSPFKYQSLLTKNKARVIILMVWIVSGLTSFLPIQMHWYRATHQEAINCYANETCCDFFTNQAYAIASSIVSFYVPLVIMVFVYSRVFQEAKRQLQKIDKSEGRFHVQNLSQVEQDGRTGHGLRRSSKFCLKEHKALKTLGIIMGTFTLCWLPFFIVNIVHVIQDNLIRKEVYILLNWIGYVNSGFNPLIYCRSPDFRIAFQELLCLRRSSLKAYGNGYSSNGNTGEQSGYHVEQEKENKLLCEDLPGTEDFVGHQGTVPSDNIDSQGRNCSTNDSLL
In short: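 Cells (CHO, stable ADRB2 overexpression) incubated 18-20hr at 37C; compounds added from DMSO; agonist mix (1nM isoproterenol, 100uM IBMX, 25uM Ro-20-1724) added; 0.5hr RT; d2-cAMP and anti-cAMP-cryptate added; 1hr RT; 665/615 nm read.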

[18] = target: Beta-2 adrenergic receptor (Homo sapiens) (UniProt P07550); experiment: Adrenergic beta2 receptor (ADRB2) small molecule agonists, cell-based qHTS assay (AID 1963593);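 further: CHO cells stably overexpressing human ADRB2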
In short: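 CHO cells stably over-expressing ADRB2 were plated overnight at 37C, then dosed with compounds plus a stimulation mix containing 100uM IBMX and 25uM Ro-20-1724 for 0.5hr at room temperature. cAMP was measured by HTRF competition, 1hr.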

[19] = target: D(2) dopamine receptor (Homo sapiens) (UniProt P14416); experiment: Dopamine D2 receptor (DRD2) small molecule agonists, cell-based qHTS assay (AID 1963594); further: nearly all actives have a fitted effect of over 35% in size
Chain of D(2) dopamine receptor (Homo sapiens) (P14416 whole entry, looked up): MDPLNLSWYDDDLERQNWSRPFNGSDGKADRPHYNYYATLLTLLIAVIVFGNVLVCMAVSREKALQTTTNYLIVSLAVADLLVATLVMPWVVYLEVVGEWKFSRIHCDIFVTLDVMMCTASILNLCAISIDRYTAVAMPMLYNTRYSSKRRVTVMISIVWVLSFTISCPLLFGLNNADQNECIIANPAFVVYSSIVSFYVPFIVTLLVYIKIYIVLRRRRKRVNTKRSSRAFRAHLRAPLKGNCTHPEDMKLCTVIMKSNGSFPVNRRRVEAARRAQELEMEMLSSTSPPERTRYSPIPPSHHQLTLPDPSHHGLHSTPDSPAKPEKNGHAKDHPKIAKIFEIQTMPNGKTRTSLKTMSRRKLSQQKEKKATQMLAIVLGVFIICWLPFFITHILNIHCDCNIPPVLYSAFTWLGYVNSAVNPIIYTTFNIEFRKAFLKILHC
In short: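 cAMP accumulation in DRD2-HEK293 cells measured by HTRF after 1 h detection; compounds added 10 min before NKH477 (200nM […]) forskolin-analogue stimulation, 30 min at room temperature, with Ro20-1724 present at 0.1 mM final.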

[20] = target: D(2) dopamine receptor (Homo sapiens) (UniProt P14416); experiment: Dopamine D2 receptor (DRD2) small molecule antagonists, cell-based qHTS assay (AID 1963595; active means well fitted inhibition curve with a large enough effect in the signal ratio in the repeat runs, with a control signal flat; the % refers to the signal ratio)
In short: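 DRD2-HEK293; 0.1 mM Ro20-1724; cpd 10 min RT; NKH477 200 nM + quinpirole 12 nM, 30 min RT; HTRF cAMP (cAMP-d2/anti-cAMP cryptate), 665/620 nm ratio after 1 h.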

Measured: Potency

CNC(=O)c1c(I)c(NC(=O)CCCCC(=O)Nc2c(I)c(C(=O)O)c(I)c(C(=O)NC)c2I)c(I)c(C(=O)O)c1I
inactive: all assays above

CCCCOc1cc(C(=O)OCCN(CC)CC)ccc1N
inactive: all assays above

CC(=O)CC(=O)Nc1ccc(C)cc1C
not listed: [16]
inactive: all other assays above

COCCc1ccccn1
inactive: all assays above

C=C(C)C(=O)OCC(C)(C)COC(=O)C(=C)C
not listed: [18]
inactive: all other assays above

CC(=O)OC1CCCCC1
not listed: [18]
inactive: all other assays above
